Structures are written as SMILES. “And” between values parts separate entries of the source, which are not always exact repeats. Identical values can stand only once. Hit rate of the full screen: of about 290,000 compounds, about 3,000 (1%) were called active. What follows is part of a selection rich in actives, with near analogues and random picks from the rest. Values without a mark were called inactive. No stated cut-off is given here; in the data, active means inhibition mostly above about 36% (no sharp cut-off); inactive means mostly below about 34%.

This test is described as follows: inhibition of NOD1-driven NF-kB reporter – cell-based, luminescence, uHTS, primary screen (AID 1578).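 Further: HEK-293T reporter cells stimulated with the NOD1 agonist gamma-tri-DAP.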 The note with it: NOD1-driven NF-kB luciferase reporter cells, at 4 µM, active compounds read high. A general note: In a reporter assay the amount or activity of a reporter protein is the signal.
With `CCOC(=O)NC1(C(F)(F)F)C(=O)N(Cc2ccccc2)C2=C1C(=O)CC(C)(C)C2` (stereo not drawn), the inhibition (as a rule, the change of the read-out against control, counted positive when it falls) was 0.2%. On to `CCC(=O)Nc1ccc(Cl)c(NC(=O)c2cccc(OC)c2)c1`, for which the inhibition was -28.2%. As to `CNCCCOc1ccc(C)cc1Br`, the inhibition was 13.5%. The result for `CCOC(=O)C1=C(CC)Nc2ccccc2N=C1NC(=O)CCN1C(=O)C2CCCCC2C1=O` (stereo not drawn) reads -14.8%. The result for `C=CCn1c(SCc2cc(=O)n3cc(C)ccc3n2)nnc1-c1ccc(F)cc1` reads -11.1%; that for `NC1=NC(=O)/C(=C\c2cccnc2)S1`, 53.6% (active). The result for `CCN(CC)S(=O)(=O)c1cc(NC(=O)COC(=O)c2ccc(NC(=O)CC#N)cc2)ccc1C` reads -16.4%; that for `CCOC(=O)c1c(C)[n+]([O-])c2ccc3c(non3O)c12`, -24.8%. `O=C(N/N=C(/c1ccccc1)c1ccncc1)c1ccc2c(c1)OCO2`: the inhibition was -26.7%. The result for `CC1CCCN(c2ncnc3c2cnn3-c2ccccc2)C1` (stereo not drawn) reads 0.1%. For `O=C(c1ccc(N2CCN(S(=O)(=O)c3ccccc3)CC2)c([N+](=O)[O-])c1)N1CCOCC1`, the inhibition was -3.7%. With `Cc1ccc(C)c(S(=O)(=O)NCc2ccncc2)c1` the figure was 34.2%; with `Cc1c(C(=O)O)oc2ccc(S(=O)(=O)N3CC(C)CC(C)C3)cc12` (stereo not drawn), -13%; with `Cc1ccc(NC(=O)c2cc(-n3cnnc3)ccc2Cl)c(C)c1`, 63.4% (active). With `Clc1nccnc1-c1ccccc1` the figure was -25.1%. As to `CC1Sc2ccc(S(=O)(=O)N3CCN(c4ccccc4)CC3)cc2NC1=O` (stereo not drawn), the inhibition is 30.2%. With `CCOc1ccc(NC(=O)CN(C)C(=O)CSC(C)C(=O)Nc2cc(C)on2)cc1OCC` (stereo not drawn) the figure was 44.5% (active); with `Oc1cccc(/C=N/Nc2cccc3cccnc23)c1`, -66.8%. The result for `N#CCn1cnc2sc(-c3ccccc3)cc2c1=O` reads -27.8%.

As for `CNC(=S)Nc1cc(S(=O)(=O)Nc2cc(Cl)ccc2Cl)ccc1N1CCCC1`, the inhibition is 2.1%.

On to `CCOC(=O)Cc1c(C)nc2c(-c3ccccc3)c[nH]n2c1=O`, for which the inhibition is -6.6%. With `CCC1CCCCN1C(=O)CCCc1ccccc1` (stereo not drawn), the inhibition is -21%. The result for `S=c1sc2c(N3CCN(Cc4ccccc4)CC3)ncnc2n1-c1ccccc1` reads -6.8%; that for `CSCCOC(=O)C1=C(C)NC(=O)NC1c1ccc2c(c1)OCO2` (stereo not drawn), -24.6%; that for `CCn1cc(C(=O)NCc2ccccc2)c(=O)c2cc(F)c(N3CCN(C(=O)c4ccco4)CC3)cc21`, 46.3%. With `O=C(CCCCn1c(=O)[nH]c2ccccc2c1=O)NCCC1=CCCCC1` the figure was -3.1%; with `O=C(Cc1ccc(Cl)cc1)Nc1ccccc1Sc1ccccc1`, -16.9%; with `COc1ccc(/C=C2\SC(=O)N(CCNC(=O)Cc3coc4cc(C)ccc34)C2=O)cc1OC`, -2.7%. With `O=C(O)c1ccc(N/N=C/c2ccc(-c3ccccc3)cc2)cc1` the figure was -27%; with `Cc1ccc2cc(CCl)c(Cl)nc2c1`, 50.2% (active). As for `Cc1cc(C)n2nc(C(=O)N3CCN(c4ccc([N+](=O)[O-])cc4)CC3)nc2n1`, the inhibition is -21.8%. The result for `CCN(CC)S(=O)(=O)c1cccc(NC(=O)c2cncc(Br)c2)c1` reads -54.6%. With `CCCn1c(/C=C/c2ccccc2)nc2ccccc21` the figure was -41.4%; with `C=CCn1c(SCCOc2ccc(OC)cc2)nnc1C(C)NC(=O)c1ccc(OC)cc1` (stereo not drawn), 5.8%. With `CC(=O)c1ccc(OCC(=O)NC(=O)NC2CCCCC2)cc1` the figure was 6.2%; with `O=C(NCCc1ccccc1)C(=O)N/N=C/c1ccccc1C(F)(F)F`, -5.8%; with `O=C(CCl)NC1CCCc2ccccc21` (stereo not drawn), 59% (active).

Consider `CCOC(=O)c1c(-c2ccccc2)csc1NC(=O)c1cc(S(=O)(=O)N2CCOCC2)ccc1C`, for which the inhibition was -1.6%. For the molecule `CC1Cc2ccccc2N1c1ncnc(N)c1[N+](=O)[O-]` (stereo not drawn), the inhibition was 96.2% (active). As for `NC(=O)CCc1nc2cc(C(F)(F)F)ccc2n(Cc2ccccc2)c1=O`, the inhibition was -13%.

For `O=C(CSc1nc2ccccc2n1-c1ccccc1)Nc1ncc(Cl)cc1Cl`, the inhibition was 48.8%. Take `CC(CC(=O)O)CC(=O)Nc1cc([N+](=O)[O-])ccc1O` (stereo not drawn): the inhibition was -14.6%. Regarding `COC(=O)CC(NS(=O)(=O)c1cccs1)c1ccc2c(c1)OCO2` (stereo not drawn), the inhibition is -20.9%. With `COc1cc(-c2nc(-c3ccccn3)no2)cc(OC)c1OC` the figure was -30.9%; with `CCOC(=O)c1nc2sc(C)c(C)c2c(=O)[nH]1`, 4.3%; with `C=CCN=c1scc(-c2ccc3c(c2)NC(=O)CO3)n1/N=C(\C)c1ccccn1`, 50.6% (active). In the case of `CCOC(=O)c1sc(N(Cc2ccccc2)C(=O)CCl)nc1C`, the inhibition was 28.7% (active). With `N=C1/C(=C/c2cccs2)C(=O)N=C2SN=C(SCc3ccccc3)N12` the figure was 80.4% (active); with `Cc1ccsc1/C=N/N=C/c1sccc1C`, 76.7% (active); with `COc1ccc(N(C(C)C(=O)N/N=C/c2ccc(OC(C)C)cc2)S(C)(=O)=O)cc1` (stereo not drawn), 14.7%.

For the molecule `Nc1nc(Nc2ccc(Cl)cc2)nc(NCCO)c1[N+](=O)[O-]`, the inhibition was 3%. `COc1ccc(C2(c3ccc(OC)cc3)NC(=O)N(CC(=O)Nc3ccccc3C(F)(F)F)C2=O)cc1`: the inhibition is -18.1%. With `N#C/C(=C/c1ccc(Sc2nc3ccccc3[nH]2)o1)c1cccc(Br)c1`, the inhibition was 3.1%. With `O=C1c2ccccc2C(=O)c2c1ccc1c(=O)n(-c3ccccc3)[nH]c21` the figure was 8.9%. With `CCCn1cccc(C(=O)Nc2ccc(OC)cc2)c1=O` the figure was -3.2%; with `CCOC(=O)c1c(C)[nH]c(C(=O)CN2C(=O)NC(C)(CC(C)C)C2=O)c1C` (stereo not drawn), -30.4%. With `CCOC(=O)c1c(NC(=O)CSc2nnc(C)c(=O)[nH]2)sc(C)c1C` the figure was 17.3%; with `Fc1ccc(Nc2nnc(C(F)(F)F)s2)cc1`, 3.4%.

On to `CCOc1ccc(NC(=O)C2CCCN(S(=O)(=O)c3ccc4c(c3)CC(C)N4C(C)=O)C2)cc1` (stereo not drawn), for which the inhibition is -4%. The result for `COc1ccc(C2(c3ccc(OC)cc3)NC(=O)N(CC(=O)N(C)C)C2=O)cc1` reads -33.1%.

In the case of `CC(=O)c1ccc(NC(=O)c2cnsn2)cc1`, the inhibition is 44.1%. Consider `O=C(COC(=O)c1sc2cc(Cl)ccc2c1Cl)Nc1ncc(Cl)cc1Cl`, for which the inhibition is -10.9%. The result for `Cc1cc(C(=O)NC2CCCCC2C)c2ccccc2n1` (stereo not drawn) reads 1.8%. Regarding `Cc1cccc(Cc2nnc(CCC(=O)N(C)Cc3ccncc3C)o2)c1`, the inhibition was -15.4%.

In the case of `CCOC(=O)N1CCN(S(=O)(=O)N2CCCC(C(=O)NCc3ccc(F)cc3)C2)CC1` (stereo not drawn), the inhibition is 3.3%.

As for `Cc1cccc(NCc2ccc(O)c3ncccc23)c1`, the inhibition is -29%. As to `CCC(C)NC(=O)Nc1ccc(Br)cc1` (stereo not drawn), the inhibition is -16%. With `Cc1ccc(S(=O)(=O)/N=C(\CN2CCOCC2)N2CCOCC2)cc1` the figure was 0.6%; with `COc1cccc(C2C(C#N)=C(N)Oc3cc(C)n(Cc4ccccn4)c(=O)c32)c1OC` (stereo not drawn), -19.6%.

`Cn1cc(C(=O)NS(=O)(=O)Nc2ccc(Br)cn2)c2ccccc21`: the inhibition is -29%. `CC(=O)NC1(c2ccccc2)CCN(c2nc(C)cc(C)n2)CC1`: the inhibition was -0.9%. With `CCC(C)C(NC(=O)CCC(=O)OCC(=O)[C@@]1(O)CCC2[C@@H]3CCC4=CC(=O)C=C[C@]4(C)C3[C@@H](O)C[C@@]21C)C(=O)O` (stereo partly drawn) the figure was -4.9%; with `CC(=O)c1sc(Nc2nc3ccc(F)cc3s2)nc1C`, -20.9%; with `CC(=O)Nc1ccc(OCc2nnc(-c3ccc(Cl)cc3)o2)cc1`, -27.9%. With `O=[N+]([O-])c1ccc2ncnc(Nc3ccc4c(c3)OCCO4)c2c1` the figure was 65.2% (active).

In the case of `CC1CCCN(c2nc3ccccc3nc2C(C#N)S(=O)(=O)c2cccs2)C1` (stereo not drawn), the inhibition is 13.4%. With `CC1=C(C(=O)OCc2ccccc2)C(c2cccc([N+](=O)[O-])c2)NC(=O)N1` (stereo not drawn) the figure was 13.3%; with `CC1=NN(c2ccccc2)C(=O)/C1=C/C=C/c1ccccc1`, 31.6%; with `Cc1nn(-c2nc3ccccc3[nH]2)c(=O)c2ccccc12`, 94.4% (active). The result for `O=C1NCCc2c1[nH]c1ccccc21` reads 10.2% and -8.1%; that for `O=Cc1ccccc1OCc1ccc2c(c1)OCO2`, 16.8%; that for `Cc1ccc(NC(=O)c2sc(C)nc2C)c(C)c1`, -0.8%. With `COc1ccccc1C(=O)N/C(=C\c1cn(S(=O)(=O)N(C)C)c2ccccc12)C(=O)NCCN1CCOCC1` the figure was -15%; with `CCCCCN1C=CC(=C2C(=O)c3ccccc3C2=O)C=C1`, 93.3% (active). `O=C(COC(=O)c1cccc(O)c1)NCc1ccc2c(c1)OCO2`: the inhibition is -14.3%. For the molecule `COc1cccc(N2CCN(c3nc(C)c(C)c(=O)[nH]3)CC2)c1`, the inhibition was -29.1%. With `CN(C)c1c(F)cc(C(=O)NC(=O)NCc2cccnc2)cc1F` the figure was -15%; with `CCOC(=O)c1c(C)[nH]c2c1-c1ccccc1C(=O)C2=O`, 106% (active).

With `CCN1CCN(C(=O)c2ccc3c(c2)N(Cc2ccc(C)cc2)CCS3)CC1`, the inhibition is -18.4%. With `Cc1cc(C)cc(OCC(=O)Nc2ccc(CN3CCCCC3)cc2)c1` the figure was -37.6%. With `O=S(=O)(Nc1ccc2c(c1)CCC2)c1cccs1` the figure was 11.6%; with `CCOc1ccc(Nc2nc(NCC(=O)O)nc(N)c2[N+](=O)[O-])cc1`, 0.9%; with `O=C(N/N=C\c1ccc(Cl)s1)C1COc2ccccc2O1` (stereo not drawn), -4.2%.

Source of the values: PubChem BioAssay AID1578 (Sanford-Burnham Center for Chemical Genomics, 2009).
